Experimental data as given in PubChem BioAssay AID1531 (NMMLSC, 2009).
Screen size: about 290,000 compounds; about 3,300 (1.1%) were called active. What follows is part of a selection rich in actives, with near analogues and random picks from the rest. Unmarked numbers belong to inactive results. Rule as the data show it: active = binding response below about 67% or above about 130%; inconclusive = no clear call, values can overlap the other calls; inactive = in between.

The molecules below were run against Mitogen-activated protein kinase kinase kinase 2 (Homo sapiens) (UniProt Q9Y2U5) (assay: wildtype MEKK2 PB1-MEK5 interaction, increase or decrease – biochemical, multiplex bead flow cytometry, Alexa488-MEK5, primary screen (AID 1531)). Conditions: Alexa488-MEK5 binding to MEKK2 WT, at 10 µM, actives lie on both sides.

| SMILES | binding response (% of control) |
| --- | --- |
| Cc1ccc(C)c(OCc2cc(C(=O)N3CCN(c4cnccn4)CC3)no2)c1 | 93% |
| Cc1cc(-c2ccc(C)c(S(=O)(=O)NCCCN(Cc3ccccc3)C(C)C)c2)on1 | 108% |
| CCn1c(=N)n(CC(=O)c2cccc(OC)c2)c2ccccc21 | 96% |
| O=C(Nc1cccc(-c2cscn2)c1)C1CCN(Cc2ccsc2)CC1 | 112% |
| CCOC(=O)c1c(-c2ccc(-c3ccccc3)cc2)csc1NC(=O)CCC(=O)O | 97% |
| CCc1ccc(-c2nn(-c3ccccc3)cc2CSC(=N)N)cc1 | 140% (active) |
| C[C@H]1CCC(=O)N([C@H](CSc2ccccc2)Cc2ccccc2)CC1 | 161% (active) |
| COc1ccc2c(c1)c(C(=O)N/N=C/c1cccs1)c(C)n2C | 99% |
| CCOC(=O)c1cc2occc2n1CC(=O)NC1CCC(C)CC1 (centres undefined) | 99% |
| COc1ccc(CNC(=O)C(C)NCc2ccccc2Cl)cc1 (centres undefined) | 103% |
| Clc1cccc(Cl)c1OCCOCCNCc1ccccc1 | 109% |
| CCN(CC)CCC(c1cc(OC)c(OC)c(OC)c1)c1c(OC)cc(OC)c2c(-c3ccccc3)cc(=O)oc12 (centres undefined) | 90% |
| CCOc1ccc(N/C=C/C(=O)c2ccccc2)cc1 | 109% |
| CC1CCC(NC(=O)c2ccc(N3CCCC3=O)cc2)CC1 (centres undefined) | 105% |
| CN=c1scc(-c2cc(OC)ccc2OC)n1/N=C/c1c(C)[nH]c2ccccc12 | 10% (active) |
| CCCCOc1ccc(C(=O)NN2CCN(C)CC2)cc1 | 99% |
| Cc1cccc(NC(=O)c2cc([N+](=O)[O-])ccc2N2CCN(C)CC2)c1 | 101% |
| Cc1cc(OCC(=O)NCC(O)c2ccccc2)c2c(C)c(C)c(=O)oc2c1 (centres undefined) | 100% |
| CCN1C(=NCc2ccc(OC)cc2)N[C@@H](CCc2ccccc2)[C@H](C(=O)NCc2ccc(OC)cc2)[C@H]1C | 139% (active) |
| Cc1cccc(C)c1NC(=O)C1(C)c2cccc[n+]2CC(=O)N1Cc1cccs1 (centres undefined) | -5% (active) |

| SMILES | binding response (% of control) |
| --- | --- |
| COC(=O)c1ccc(Nc2ncnc3sccc23)cc1 | 102% |
| OC(COc1ccc(F)cc1Cl)CN1CCc2ccccc2C1 (centres undefined) | 105% |
| CCCc1cc(=O)[nH]c(SCC(=O)N2C(C)CCCC2C)n1 (centres undefined) | 113% |
| O=C(NCc1ccco1)/C(=C\c1cccc([N+](=O)[O-])c1)NC(=O)c1ccco1 | 101% |
| CC(=O)N1CC(=O)N(CC(=O)Nc2ccc(Br)cc2)C1=S | 97% |
| Cc1[nH]c2ccccc2c1/C=N\NC(=O)Cn1nnc(-c2ccccc2)n1 | 107% |
| CCc1nnc(SCc2cccc(F)c2)nc1CC | 103% |
| CCOC(=O)Cc1csc(NC(=O)CSc2ccc(Br)cc2)n1 | 109% |
| C#CC(C)(C)NC(=O)CSc1nc2c(c(=O)n(C)c(=O)n2C)n1CCCC | 106% |
| O=C(Nc1ccc2ccccc2c1)Nc1ccc2snnc2c1 | 158% (active) |
| Nc1ccn(C2CC(O)C(CO)O2)c(=O)n1 (centres undefined) | 105% |
| COc1cc(C(=O)NCCOC(=O)c2cccc(N(C)C)c2)cc(OC)c1OC | 96% |
| Cc1ccccc1N(C(=O)CNC(=O)c1cccs1)C(C(=O)NC1CCCC1)c1ccncc1 (centres undefined) | 98% |
| Cn1c(C(=O)NCCCN2CCN(c3cccc(Cl)c3)CC2)cc2c(=O)n(C)c3ccccc3c21 | 173% (active) |
| COc1ccc(SCCN2CCN(CC(C)C)CCC2=O)cc1 | 131% |
| CC(=O)N(C)c1ccc(NC(=O)Nc2cccc3ccccc23)cc1 | 106% |
| Cc1ccc(OCc2nc3ccccc3n2C)cc1 | 103% |
| N#Cc1c(Cl)nc(-c2cccnc2)nc1-c1ccccc1 | 106% |
| Cn1ccc(=Nc2ccc(NC(=O)c3ccc(N=c4ccn(C)c5ccc([N+](=O)[O-])cc45)cc3)cc2)cc1 | 146% (active) |
| COc1ccc(-c2ccc(CNCCCN3CCOCC3)o2)cc1Cl | 106% |

| SMILES | binding response (% of control) |
| --- | --- |
| CN(C)CCCNC(=O)/C=C/c1ccc(OCc2c(F)cccc2Cl)cc1 | 170% (active) |
| CCn1cc(CN2CCC(C(=O)Nc3cccc(-c4cccc(Cl)c4)c3)CC2)c(C)n1 | 166% (active) |
| O=C(OCC(=O)N1CCN(C(=O)c2ccco2)CC1)c1cccc(O)c1 | 106% |
| CCOc1ccccc1NC(=O)NC1CCCCCCC1 | 98% |
| COc1ccc(N(C)S(=O)(=O)c2ccc3c(c2)CC(C)N3C(=O)C2CC2)c(OC)c1 (centres undefined) | 101% |
| Nc1cc(N)nc(SCc2cccc(F)c2)n1 | 104% |
| O=C(NCCc1c[nH]c2ccccc12)C1CCN(Cc2ccc(Br)cc2)CC1 | 125% |
| O=C(Nc1ccccc1-c1ccccc1)c1ccccc1[N+](=O)[O-] | 106% |
| CCC(=O)c1ccc(OCC(=O)Nc2ccc3nc(C)sc3c2)cc1 | 87% |
| O=C(Cc1cccs1)Nc1cccc(-c2nc3ccccc3[nH]2)c1 | 95% |
| CS(=O)(=O)Nc1cccc(C2=NN(S(=O)(=O)c3ccccc3)C(c3cccs3)C2)c1 (centres undefined) | 94% |
| COc1ccccc1/C=N/Nc1nc(C)c(C(C)=O)s1 | 95% |
| CCOC(=O)C1Nc2ccc(C(F)(F)F)cc2C2C=CCC12 (centres undefined) | 98% |
| O=C1CCN(Cc2ccccc2)CCN1[C@H](CSc1ccccc1)c1ccccc1 | 90% |
| COC(=O)c1ccc2c(C(C)(C)O)c(C(C)(C)O)[nH]c2c1 | 88% |
| CN(Cc1ccco1)S(=O)(=O)c1nnc(NC(=O)c2ccccc2)s1 | 96% |
| COc1ccc(C#Cc2c(-c3ccc(OC)cc3)oc3ccc(-c4ccc5c(c4)OCO5)cc23)cc1 | 96% |
| O=C(CCCn1c(=O)[nH]c2cc(Cl)ccc2c1=O)NCCN1CCN(c2ccccc2)CC1 | 97% |
| COc1cccc2sc(N(CCCN(C)C)C(=O)C(c3ccccc3)c3ccccc3)nc12 | 178% (active) |
